PubChem BioAssay AID1117293 (Broad Institute, 2014)
Entries with a potency or affinity are not part of this list. Records with an inconclusive call do not appear. Activity calls are given as the source filed them.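 The calls were made as follows: active = cytotoxic in every repeat run, with fitted half-maximal concentration at most twice the top tested dose; inconclusive = runs disagree, or flat partial drop, or poor curve fit; inactive = inactive in every run.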

test: HEK293T cell cytotoxicity, dose response, cytotoxicity control, CellTiter-Glo luminescence, dry powder, set 20 (AID 1117293); conditions: HEK293T viability, CellTiter-Glo ATP luminescence, 72 h; series mostly up to 26 µM; activity change, negative = cytotoxicity: at the top concentration

SMILES | activity change, negative = cytotoxicity | outcome
CC(=O)N1CCN(C(=O)C2(NC(=O)Nc3cccc(C(F)(F)F)c3)CCCCC2)CC1 | -5.58% (inactive) | 
CC(=O)N1CCN(C(=O)C2(NC(=O)Nc3ccc(C(F)(F)F)cc3)CCCCC2)CC1 | -10.4% (inactive) | 
COc1ccc(C(=O)Nc2cc(C(F)(F)F)ccc2N2CCCCC2)cc1S(=O)(=O)O | -0.693% (inactive) | 
COc1ccc(C(=O)O)cc1S(=O)(=O)Nc1cc(C(F)(F)F)ccc1N1CCOCC1 | -19.9% (inactive) | 
Cc1ccc(NC(=O)NC2(C(=O)N3CCOCC3)CCCCC2)cc1 | -8.01% (inactive) | 
CC(=O)N1CCN(C(=O)C2(NC(=O)Nc3cccc(F)c3)CCCCC2)CC1 | -6.5% (inactive) | 
CC(=O)N1CCN(C(=O)C2(NC(=O)Nc3ccccc3)CCCC2)CC1 | 4.55% (inactive) | 
COc1cccc(NC(=O)NC2(C(=O)N3CCN(C(C)=O)CC3)CCCCC2)c1 | 2.63% (inactive) | 
Cc1ccccc1S(=O)(=O)Nc1cc(C(F)(F)F)ccc1N1CCCCC1 | -7.06% (inactive) | 
O=S(=O)(Nc1cc(C(F)(F)F)ccc1N1CCCCC1)c1ccc(Cl)cc1 | -21.7% (inactive) | 
Cc1ccc(NC(=O)NC2(C(=O)N3CCNCC3)CCCCC2)cc1 | 0.421% (inactive) | 
O=[N+]([O-])c1cccc(S(=O)(=O)Nc2cc(C(F)(F)F)ccc2N2CCCCC2)c1 | -23.7% (inactive) | 
O=[N+]([O-])c1ccc(S(=O)(=O)Nc2cc(C(F)(F)F)ccc2N2CCCCC2)c([N+](=O)[O-])c1 | 1.21% (inactive) | 
O=S(=O)(Nc1cc(C(F)(F)F)ccc1N1CCCCC1)c1ccccc1 | -6.45% (inactive) | 
Cn1cnc(S(=O)(=O)Nc2cc(C(F)(F)F)ccc2N2CCCCC2)c1 | 4.84% (inactive) | 
CC(=O)N1CCN(C(=O)C2(NC(=O)Nc3ccc(F)cc3)CCCC2)CC1 | -2.16% (inactive) | 
COc1ccc(C(=O)O)cc1S(=O)(=O)Nc1cc(C(F)(F)F)ccc1N(C)C | -19.4% (inactive) | 
CC(=O)N1CCN(C(=O)C2(NC(=O)Nc3ccccc3F)CCCCC2)CC1 |  | inactive
COc1ccc(C(=O)O)cc1S(=O)(=O)Nc1ccc(N2CCCCC2)cc1C(F)(F)F | 4.22% (inactive) | 
Cc1ccc(NC(=O)NC2(C(=O)N3CCN(c4ccccc4)CC3)CCCCC2)cc1 | 3.02% (inactive) | 
CC(=O)N1CCN(C(=O)C2(NC(=O)Nc3ccc(C(C)C)cc3)CCCC2)CC1 | 4.56% (inactive) | 
COc1ccc(S(=O)(=O)Nc2cc(C(F)(F)F)ccc2N2CCCCC2)cc1 | -15.2% (inactive) | 
CC(=O)N1CCN(C(=O)C2(NC(=O)Nc3ccccc3C(F)(F)F)CCCCC2)CC1 | -13.6% (inactive) | 
O=S(=O)(Nc1cc(C(F)(F)F)ccc1N1CCCCC1)c1ccc(C(F)(F)F)cc1 | -43.1% (inactive) | 
